In the library only some 1.2% were active in any assay of this set; here they are far more common.
RecA intein inh – Mtb RecA intein splicing inhibitors, primary screen, biochemical, fluorescence, HTS; Protein RecA (Mycobacterium tuberculosis (strain ATCC 25618 / H37Rv)), P9WHJ3; cell-free RecA intein splicing; inhibition, % (no concentration beside the values); actives 0.75% (n = 290,000); in the data active = inhibition above about 30%;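 also: 0% = vehicle wells and 100% = reference inhibitor control wells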
Rv3671c protease – Rv3671c serine protease inhibitors, primary screen, biochemical, fluorescence polarization, M. tuberculosis H37Rv | P9WHR9 | actives 0.048% (n = 320,000) | inhibition, % at 5.96 µM; in the data active = inhibition above about 38%;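 also: extracellular domain of Rv3671c used as enzyme; 0% = enzyme with DMSO and 100% = no enzyme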
UGM FP inh – M. tuberculosis UGM enzyme inhibitors, primary screen, biochemical, fluorescence polarization, single point. UDP-galactopyranose mutase (Mycobacterium tuberculosis (strain ATCC 25618 / H37Rv)), …. purified UGM, fluorescence polarization probe displacement. inhibition, % at 10 µM. actives 0.06% (n = 320,000). AID 504406, 2011; in the data active = inhibition above about 10%, passing the limit was not always enough
Target sequence (P9WIQ1 whole entry, looked up): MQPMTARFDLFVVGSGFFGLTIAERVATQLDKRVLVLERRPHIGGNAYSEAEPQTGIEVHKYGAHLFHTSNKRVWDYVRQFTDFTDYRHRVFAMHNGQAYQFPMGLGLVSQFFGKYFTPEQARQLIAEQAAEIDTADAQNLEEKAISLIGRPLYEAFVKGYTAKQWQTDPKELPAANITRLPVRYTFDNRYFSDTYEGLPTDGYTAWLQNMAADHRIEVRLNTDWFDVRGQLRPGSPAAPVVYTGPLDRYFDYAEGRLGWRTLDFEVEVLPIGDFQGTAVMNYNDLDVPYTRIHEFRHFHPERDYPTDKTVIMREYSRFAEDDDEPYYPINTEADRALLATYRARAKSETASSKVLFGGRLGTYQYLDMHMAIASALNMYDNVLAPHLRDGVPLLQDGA
Mtb bLac sens – beta-lactam sensitization of Mtb H37Rv, H37Rv; M. tuberculosis H37Rv growth with meropenem, percent inhibition; inhibition, % at 25 µM; actives 0.27% (n = 330,000); AID 434955, 2010; call rule not given here;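 also: growth measured after seven days incubation then overnight dye step; 0% = bacteria only wells and 100% = bacteria with antibiotic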
CCHF vOTU inh – CCHFV vOTU protease inhibitors, primary screen, biochemical, Pep-AMC substrate, fluorescence; Crimean-Congo hemorrhagic fever virus L polyprotein viral ovarian tumor (vOTU) protease …; inhibition, % at 11.5 µM; actives 0.55% (n = 370,000); AID 651958, 2012; in the data active = inhibition above about 30%; also: 0% = vehicle wells with enzyme and 100% = no enzyme wells
Starred values were filed as active, the others as inactive; / = no result given.

SMILES | RecA intein inh | Rv3671c protease | UGM FP inh | Mtb bLac sens | CCHF vOTU inh
COc1ccc(CNS(=O)(=O)c2cc3c(cc2Br)CC(C)N3C(C)=O)cc1 (stereo unspecified) | / | / | / | / | -5
COc1ccc(S[C@]2(C(=O)N3CCOCC3)CC(=O)N(C(=O)/C=C/c3ccccc3)[C@@H]2c2ccc(OC)cc2)cc1 | / | / | / | / | 5
O=C(N=C1N(Cc2ccccc2)C[C@]2(C=C3CCCCC3n3c(=O)n(-c4ccccc4)c(=O)n32)N1C(=O)OCc1ccccc1)c1ccccc1 (stereo partly specified) | / | / | / | / | -1
CC(=O)c1ccc2c(c1)C1C=CCC1C(C(=O)O)N2 (stereo unspecified) | / | / | / | / | 50*
COC(=O)C1CN(Cc2ccc(F)cc2)CCS(=O)(=O)N1Cc1ccc(C)cc1 (stereo unspecified) | / | / | / | / | 3
O=C1c2cccc3c(N4CCCCC4)ccc(c23)C(=O)N1CCO | -29 | -3 | 30* | -1 | 6
O=C(Nc1ncc([N+](=O)[O-])s1)c1ccc2c(c1)OCO2 | 31* | -6 | 4 | 13 | 7
O=C(OCCN1C(=O)c2cccc3c(N4CCOCC4)ccc(c23)C1=O)c1ccc(Cl)cc1Cl | -58 | -33 | 23* | 84 | -1
O=C(OCCN1C(=O)c2cccc3c(N4CCOCC4)ccc(c23)C1=O)c1ccccc1Cl | -337 | -42 | 22* | -1 | -3
CCOc1ccc(N(CC(=O)Nc2c(C)n(C)n(-c3ccccc3)c2=O)S(=O)(=O)c2cccc3cccnc23)cc1 | / | / | / | / | 10
CC(=O)n1cc(CO)c2ccccc21 | / | -8 | -1 | -8 | -5
CN1/C(=C\C=C\C2=[N+](C)c3ccc4ccccc4c3C2(C)C)C(C)(C)c2ccccc21 | / | 187* | 1 | 62 | /
CCOC(=O)c1c(=O)n(O)c2ccc(OC)cc2[n+]1[O-] | / | -5 | 15* | -2 | -7
O=C(CSc1nnc(-c2ccccc2Cl)o1)Oc1ccc(Br)cc1 | 61* | 6 | 2 | -13 | 5
N#C/C(=C\C=C\c1ccccc1)c1nc(-c2ccc3c(c2)OCO3)cs1 | -3 | 1 | 20* | 56 | -9
CCOC(=O)C1=C(C)N(c2ccc(OC)cc2)C(=O)/C1=C\c1ccc(O)c(OCC)c1 | 5 | 6 | -5 | -3 | 8
O=[N+]([O-])CC(=Nc1ccc(Cl)cc1)N/N=C\c1oc(O)c2ccccc12 | 8 | 12 | -5 | 24 | 33*
Nc1nc(Nc2ccc(Cl)cc2)n[nH]1 | -3 | 0 | -2 | -5 | 1
Cc1[nH]n(C(C)(C)C)c(=O)c1Sc1ccccc1 | 50* | -3 | -1 | 0 | 0
CCCCCCCCN1C(=O)[C@H](CC(=O)N2CCOCC2)C[C@@]2(C(=O)OCC)CCCC=C12 | / | / | / | / | 22
COCCNC(=O)c1c(N)n(CCC(C)C)c2nc3ccccc3nc12 | -316 | -124 | -1 | 98 | -68
COc1ccc(S[C@]2(C(=O)N3CCOCC3)CC(=O)N(c3ccc(Cl)cc3)[C@@H]2c2ccc(OC)cc2)cc1 | / | / | / | / | 12
COc1ccc2[nH]c3c(c2c1)CCN[C@]31C(=O)N(Cc2ccccc2)c2ccccc21 | / | / | / | / | -8
O=C(CCc1ccccc1)N[C@H]1[C@H](OC(=O)c2ccco2)CCC[C@]12C(=O)N(Cc1ccccc1)c1ccccc12 | / | / | / | / | 6
N#Cc1cccc(NC(=O)OCCN2C(=O)CCC23CCC(c2ccc(Cl)cc2)CC3)c1 (stereo unspecified) | / | / | / | / | 0
SMILES | RecA intein inh | Rv3671c protease | UGM FP inh | Mtb bLac sens | CCHF vOTU inh
Cc1cc(Sc2nnc(/N=C/N(C)C)s2)c2ccccc2n1 | 36* | 3 | 0 | 90 | -1
CCOC(=O)c1c(CSC(=N)N)n(C)c2cc(Br)c(OC(C)=O)cc12 | 25 | -3 | 0 | 2 | 12
COC(=O)C1=C(C)N(Cc2ccc(C(F)(F)F)cc2)C(=NCc2ccccc2C(F)(F)F)NC1c1cccc(Cl)c1 (stereo unspecified) | / | / | / | / | 19
CCCCC[C@@H]1C=C(C(=O)O)[C@H](c2ccc(F)cc2)N1S(=O)(=O)c1ccc(C)cc1 | / | -4 | 3 | -9 | 18
COc1ccc(O)c(/C=N/NC(=O)c2cccc(N3CCCC3=O)c2)c1 | -10 | 20 | 4 | 3 | -14
CC(C)(C)C(=O)/C=c1\[nH]c(=O)/c(=C\c2ccc(F)cc2)s1 | 1 | -4 | 3 | 98 | 20
Cc1nc2c(=O)n(C)c(=O)n(C)c2nc1Cl | 45* | 11 | -2 | 100 | 5
O=C(Nc1ccccc1F)C(=Cc1sc(N2CCOCC2)nc1-c1ccccc1)C(=O)Nc1ccccc1F | -87 | -1 | 12* | -4 | -12
COC(=O)C1CN(C2CC2)CCS(=O)(=O)N1Cc1cn(Cc2ccccc2)nn1 (stereo unspecified) | / | / | / | / | 9
C/C(=N\NC(=O)c1ccc([N+](=O)[O-])cc1)c1cc2ccccc2oc1=O | 87* | -2 | -1 | 7 | 7
CSc1nc(O)c(Nc2cccc(Cl)c2)c(=O)[nH]1 | 76* | 1 | 1 | -3 | -1
CC1C(=O)C(C)C(c2cc(Cl)ccc2O)NC1c1cc(Cl)ccc1O (stereo unspecified) | 50* | -22 | 2 | -1 | -9
Cc1ccc(N2C(=O)C(Cl)=C(NCCO)C2=O)c(C)c1 | 33* | 3 | -2 | 13 | -8
CCC(C)Sc1cc(-c2nc3ccccn3c2NC2CCCCC2)ccc1OC (stereo unspecified) | 14 | 10 | 2 | 100 | -5
COc1ccc(/C=C(/C#N)C(=O)Nc2ccc(O)cc2)cc1C(=O)O | 45* | -1 | -2 | -4 | -6
CC(=O)c1ccc(Sc2nnnn2-c2ccccc2)c([N+](=O)[O-])c1 | 31* | 1 | 2 | 98 | -5
CC(C)CCn1c(N)c(C(=O)NCc2cccs2)c2nc3ccccc3nc21 | 88* | -3 | -2 | 3 | /
CCOc1ccc(-n2c(SCC(=O)Nc3ccc(S(=O)(=O)Nc4nccs4)cc3)nnc2-c2ccco2)cc1 | / | / | / | / | 11
Cn1c(=O)c2cc(S(=O)(=O)N3CCN(c4ccc(F)cc4)CC3)ccc2n(C)c1=O | / | / | / | / | 0
N#Cc1ncc(-c2ccc3c(c2)OCCOCCOCCOCCO3)nc1C#N | 36* | -13 | 1 | 100 | 5
CCSc1nnnn1-c1ccccc1 | / | -7 | -2 | 2 | -6
CCOc1ccc(C2C(C#N)=C(N)Oc3n[nH]c(C)c32)cc1OC(=O)C1CC1 (stereo unspecified) | 66* | 4 | -1 | 5 | -7
Nc1ccc2nc(CN3CCOCC3)[nH]c2c1 | 42* | 6 | 1 | 3 | -3
O=C(Nc1nc(Cc2ccccc2)c(-c2ccccc2)n1Cc1ccccc1)c1ccccc1 | / | / | / | / | 8

Screens from PubChem BioAssay.
